Results filed as inconclusive are left out. Where a call stands in place of a potency, no number is given. Active and inactive are the calls of the source. Unless noted, calls come from the whole dose curve; as a rule, active = well fitted curve in the direction sought with a large enough effect; inconclusive = small, poorly fitted or top-dose-only effect, or another doubt; inactive = no such curve, though single readings can be large; an effect the other way counts as inactive or inconclusive.
What was measured:
[1] = molecular target: Tumor susceptibility gene 101 protein (Homo sapiens) (UniProt Q99816); experiment: qHTS Assay for Iinhibitors of HIV-1 Budding by Blocking the Interaction of PTAP/TSG101: Hit Validation (AID 651600); details: PTAP peptide/TSG101 UEV interaction, biochemical assay; series mostly up to 57.5 µM; note: nearly all actives have a fitted effect of over 70% in size; note: potency is the fitted concentration of half-maximal effect
In short: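 Compounds are added to the Tsg101 binding domain (10 uM final) in pH 7.5 HEPES buffer. FITC-PTAP peptide follows at 50 nM final. After 20 min at r.t., polarized FITC emission is measured.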

[2] = Cell Proliferation Assay against the TMD8 Cell Line (AID 651645); details: TMD8 DLBCL cell line proliferation/viability; at 46.1 µM (top of the series);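 note: cells exposed to compound for 48 h before reading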
In short: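 500 TMD8 cells/well, RPMI + Glutamax, no phenol red, 5% FBS; cpd added immediately; 48 h, 37C, 5% CO2; CellTiter-Glo, luminescence. Controls: DMSO = 100%, bortezomib 9.2 uM final = 0%.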

[3] = Cell Proliferation Assay against the HBL1 Cell Line (AID 651646); details: HBL1 DLBCL cells; at 46.1 µM (top of the series);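 note: cells exposed to compound for 48 h before reading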
In short: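 CellTiter-Glo luminescence after 48 h compound exposure at 37C gives percent activity, with DMSO as 100% and 9.2 uM bortezomib final as 0%. Cells: 500 log-phase HBL1 per well, RPMI plus 5% FBS.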

[4] = molecular target: Tyrosine-protein kinase Yes (Homo sapiens) (UniProt P07947); experiment: qHTS for small molecule inhibitors of Yes1 kinase: Primary Screen (AID 686947); details: Yes1 kinase biochemical qHTS inhibition; series mostly up to 76.9 µM; note: nearly all actives have a fitted effect of over 60% in size
In short: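 In this qHTS format, inhibition is expressed relative to DMSO controls with enzyme (maximum) and without enzyme (minimum). The 60 min room-temperature reaction uses 0.1 mM ATP, with ADP detected by luminescence.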

[5] = qHTS for small molecule inhibitors of Yes1 kinase: Counter Assay (AID 686950); details: series mostly up to 76.9 µM;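 note: no kinase present so only ADP-Glo detection of a fixed ADP amount is tested; luminescence from ADP-Glo reporting ADP in a fixed ATP and ADP mixture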
In short: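 ADP-Glo luminescence read after a 60 min room-temperature incubation of compound with an ATP/ADP mix (0.08 mM/0.02 mM) and no kinase, following a 20 min compound preincubation. Signal scaled between ATP+ADP (max) and 0.1 mM ATP-only (min) wells; Tris pH 7.5, Mg2+, DTT.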

[6] = qHTS assay for small molecule agonists of the antioxidant response element (ARE) signaling pathway (AID 651741; active = well fitted activation curve with a large enough effect in the signal ratio; the % refers to the signal ratio); details: HepG2 ARE-bla reporter, beta-lactamase FRET ratio, 16 h; series mostly up to 96 µM
In short: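 Agonist activity is measured as ARE-driven beta-lactamase expression in a stable HepG2 reporter line, using 16 h compound treatment at 37 C and a FRET substrate fluorescence readout after 2 h.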

[7] = qHTS assay for small molecule activators of the p53 signaling pathway (AID 651743; active = well fitted activation curve with a large enough effect in the signal ratio, not every such curve was filed as active; the % refers to the signal ratio); details: HCT-116 p53RE-bla, beta-lactamase FRET ratio, 16 h; activation: stronger effect = higher value
In short: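 A beta-lactamase reporter under p53 response element control, stably carried by HCT-116 cells, reported pathway activation. Test compounds were applied for 16 hours at 37 C, and fluorescence was measured 2 hours after adding the B/G FRET substrate.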

[8] = qHTS assay for environmental chemicals that activate the Aryl hydrocarbon Receptor (AhR) signaling pathway (AID 651777); details: 1A2-DRE human hepatoma cells, luciferase, 24 h; activation: stronger effect = higher value; note: nearly all actives have a fitted effect of over 15% in size
In short: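 Quantitative HTS in stably transfected human liver-derived cells whose luciferase gene sits downstream of the CYP1A2 promoter and dioxin response element. After 24 hr exposure at 37 C, One-Glo luminescence was measured.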

[9] = qHTS assay for small molecule agonists of the antioxidant response element (ARE) signaling pathway measured by Nrf2-dependant transcriptional activity - cell viability counter screen (AID 720653; active = well fitted curve in the direction sought with a large enough effect in the repeat runs; an effect the other way counts as inactive or inconclusive); details: ARE-bla HepG2 viability, CellTiter-Glo ATP luminescence, 16 h; max response: stronger effect = lower value
In short: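 Cytotoxicity counter screen: intracellular ATP quantified by CellTiter-Glo luminescence in the same ARE-bla HepG2 plates, after 16 h compound exposure and a 2 h beta-lactamase substrate step.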

[10] = qHTS assay for cell viability of HEK293 cells (AID 743288); details: ATP luminescence (CellTiter-Glo), 18 h; max response: stronger effect = lower value; note: nearly all actives have a fitted effect of over 50% in size
In short: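 Viable-cell counts were inferred from luciferase-based ATP content in HEK293 cells seeded at 2,000/well, pre-incubated ≥5 h, then dosed with DMSO-solubilised compounds for 18 h at 37 C.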

[11] = qHTS for Inhibitors of Ubiquitin-specific Protease USP2a Using CHOP2 as the Reporter: K633 Counterscreen (AID 652168); details: No-enzyme DiUb K48 IQF substrate fluorescence interference, kinetic; series mostly up to 57.5 µM
In short: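 Detection-system control: fluorescence of K48-linked DiUb-4IQF substrate (100 nM as added) tracked over time, Ex 525/Em 598, with pinned compounds and no enzyme, in pH 8 Tris buffer containing beta-mercaptoethanol and 0.05% Chaps.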

[12] = qHTS for Inhibitors of Ubiquitin-specific Protease USP2a Using CHOP2 as the Reporter: Cytotox Assay (AID 652170); details: HCT116 viability, CellTiter-Glo luminescence, 72 h; series mostly up to 46.1 µM;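 note: HCT116 human colon cancer cells at 600 per well; nearly all actives have a fitted effect of over 70% in size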
In short: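 Cytotoxicity read as ATP luminescence (CellTiter-Glo) after 72 hr compound treatment at 37 deg C. Cells: HCT116, 600/well in DMEM plus 10% FBS. Normalization between DMSO-treated cells and cell-free wells.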

[13] = molecular target: Ubiquitin carboxyl-terminal hydrolase 2 (Homo sapiens) (UniProt O75604); experiment: qHTS for Inhibitors of Ubiquitin-specific Protease USP2a Using CHOP2 as the Reporter: K484 Substrate (AID 652173); details: USP2 cleavage of DiUb K48 IQF substrate, fluorescence; series mostly up to 57.5 µM;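 note: cleavage of internally quenched K48 di-ubiquitin substrate measured as rising fluorescence over time; potency is the fitted concentration of half-maximal effect; nearly all actives have a fitted effect of over 70% in size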
In short: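 Kinetic fluorescence (Ex 525/Em 598) tracked cleavage of an internally quenched K48 di-ubiquitin substrate, added as a 100 nM solution. The enzyme was added as a 5 nM USP2 solution before compound pinning, with no-enzyme controls. Buffer: Tris pH 8, beta-mercaptoethanol, CHAPS.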

Tumor susceptibility gene 101 protein (Homo sapiens), sequence (Q99816 whole entry, looked up, the tested form may be a part): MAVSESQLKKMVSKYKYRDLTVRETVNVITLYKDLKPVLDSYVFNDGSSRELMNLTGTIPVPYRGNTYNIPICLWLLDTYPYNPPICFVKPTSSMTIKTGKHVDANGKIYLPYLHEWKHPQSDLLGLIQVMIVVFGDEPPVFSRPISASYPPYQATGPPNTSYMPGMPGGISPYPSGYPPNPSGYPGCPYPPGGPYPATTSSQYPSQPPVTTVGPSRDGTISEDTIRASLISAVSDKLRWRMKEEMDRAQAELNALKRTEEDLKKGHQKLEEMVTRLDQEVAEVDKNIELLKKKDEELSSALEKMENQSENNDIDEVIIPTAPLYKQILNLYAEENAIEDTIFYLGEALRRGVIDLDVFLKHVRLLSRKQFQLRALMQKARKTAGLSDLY
Ubiquitin carboxyl-terminal hydrolase 2 (Homo sapiens), sequence (O75604 whole entry, looked up): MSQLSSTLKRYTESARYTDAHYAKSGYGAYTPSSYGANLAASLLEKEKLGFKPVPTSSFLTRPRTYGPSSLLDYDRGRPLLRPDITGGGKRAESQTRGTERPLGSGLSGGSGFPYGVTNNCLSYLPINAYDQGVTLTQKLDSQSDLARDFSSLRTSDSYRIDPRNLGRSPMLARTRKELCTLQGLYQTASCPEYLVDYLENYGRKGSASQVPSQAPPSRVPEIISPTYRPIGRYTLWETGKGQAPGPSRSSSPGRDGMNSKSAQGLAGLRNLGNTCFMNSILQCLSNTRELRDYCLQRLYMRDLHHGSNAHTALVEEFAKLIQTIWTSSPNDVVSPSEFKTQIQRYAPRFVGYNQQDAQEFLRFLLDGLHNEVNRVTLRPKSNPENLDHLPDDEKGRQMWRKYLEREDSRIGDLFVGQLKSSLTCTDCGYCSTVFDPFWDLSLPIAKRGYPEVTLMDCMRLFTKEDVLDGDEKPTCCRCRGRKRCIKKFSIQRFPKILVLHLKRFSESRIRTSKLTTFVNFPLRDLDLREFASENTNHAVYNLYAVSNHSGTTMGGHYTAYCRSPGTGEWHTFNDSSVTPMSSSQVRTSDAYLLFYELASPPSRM
Tyrosine-protein kinase Yes (Homo sapiens), sequence (P07947 whole entry, looked up): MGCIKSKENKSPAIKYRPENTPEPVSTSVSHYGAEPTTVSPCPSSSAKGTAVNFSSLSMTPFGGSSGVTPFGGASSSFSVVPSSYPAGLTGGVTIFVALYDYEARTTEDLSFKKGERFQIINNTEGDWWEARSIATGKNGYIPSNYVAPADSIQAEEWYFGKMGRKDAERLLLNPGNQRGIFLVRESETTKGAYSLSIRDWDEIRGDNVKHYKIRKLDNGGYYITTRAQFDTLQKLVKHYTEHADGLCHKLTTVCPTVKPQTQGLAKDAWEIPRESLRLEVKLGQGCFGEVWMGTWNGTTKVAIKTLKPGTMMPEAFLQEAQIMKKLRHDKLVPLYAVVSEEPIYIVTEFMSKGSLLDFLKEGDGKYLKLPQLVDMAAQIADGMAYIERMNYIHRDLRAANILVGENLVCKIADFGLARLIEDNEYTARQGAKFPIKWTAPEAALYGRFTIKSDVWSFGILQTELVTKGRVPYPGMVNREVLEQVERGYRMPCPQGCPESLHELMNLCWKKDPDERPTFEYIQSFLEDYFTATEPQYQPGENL

Question: Which Potency [1] does the source give for `O=C(CN1C(=O)NC(Cc2c[nH]c3ccccc23)C1=O)Nc1ccccc1C(F)(F)F` (centres undefined) here?
Answer: The Potency was “inactive”.

Question: For `Cc1cccc(N=Nc2c(O)[nH]c3ccc(F)cc23)c1`, which Potency [1] is on record?
Answer: Its Potency is “inactive”.

Question: With `CCOC(=O)N1CCN(c2nc3ccccc3nc2C(C#N)S(=O)(=O)c2ccc(C)cc2)CC1` (centres undefined) as the compound, how does the Potency [1] read?
Answer: Its Potency is “inactive”.

Question: With `C=C1CCN(c2ccc(C(=O)O)cc2[N+](=O)[O-])CC1` as the compound, how does the Potency [1] read?
Answer: The Potency was “inactive”.

Question: With `Oc1c(C=Nc2ccccc2)sc2ccccc12` as the compound, how does the Potency [1] read?
Answer: The Potency was “inactive”.

Question: Which Potency [1] does the source give for `COc1ccccc1N1C(C)=CC(=C(C#N)c2nc3ccccc3s2)C=C1C` here?
Answer: The Potency was 25.9 µM (active).

Question: For `O=S(=O)(Nc1cccc(-c2ccc(N3CCCCCC3)nn2)c1)c1cccc(F)c1`, which Potency [1] is on record?
Answer: The Potency was “inactive”.

Question: With `COCCNC(=S)N/N=C/c1c2ccccc2cc2ccccc12` as the compound, how does the Potency [1] read?
Answer: Its Potency is “inactive”.

Question: For `CCOc1ccc(NC(=O)c2ccc3c(c2)CCN3S(C)(=O)=O)cc1`, which Potency [1] is on record?
Answer: The Potency was “inactive”.

Question: For `Cn1cc(/C=C2\SC(=S)N(NC(=O)c3ccccc3)C2=O)c2ccccc21`, which Potency [1] is on record?
Answer: The Potency was “inactive”.

Question: With `CCCCCOc1ccc(/C=c2\sc3nc(=O)c(-c4ccccc4)nn3c2=O)cc1OC` as the compound, how does the Potency [1] read?
Answer: Its Potency is “inactive”.

Question: With `Cc1ccc(CSc2nnc3c(n2)OC2(Nc4ccccc4-3)C(=O)Nc3ccc(F)cc32)cc1` (centres undefined) as the compound, how does the Potency [1] read?
Answer: The Potency was “inactive”.

Question: Which Potency [1] does the source give for `CCN(CC)c1ccc2cc(-c3nc(-c4ccc(OC)cc4)cs3)c(=O)oc2c1` here?
Answer: Its Potency is “inactive”.

Question: With `Cn1nc([N+](=O)[O-])c(C(C#N)c2nc3ccccc3n2C)c(Cl)c1=O` (centres undefined) as the compound, how does the Potency [1] read?
Answer: Its Potency is “inactive”.

Question: Which Potency [1] does the source give for `CC(=O)N1c2ccccc2C(=O)C1N1CCCCC1` (centres undefined) here?
Answer: The Potency was “inactive”.

Question: For `CS(=O)(=O)Nc1nc2n(n1)C(c1ccccc1)C=C(c1ccc(Br)cc1)N2` (centres undefined), which Potency [1] is on record?
Answer: Its Potency is 32.6 µM (active).

Question: For `COC(=O)c1c(NC(=O)CC2Nc3cc(C)c(C)cc3NC2=O)sc(C)c1C` (centres undefined), which Potency [1] is on record?
Answer: Its Potency is “inactive”.

Question: With `Cc1cc[n+](-c2[nH]c(=O)sc2/C=N/N=C(\[O-])c2ccccc2)cc1C` as the compound, how does the Potency [1] read?
Answer: Its Potency is 10.3 µM (active).

Question: With `COc1ccc(-c2cc(C(F)(F)F)c3c(N)c(C(=O)NCCSC)sc3n2)cc1` as the compound, how does the Potency [1] read?
Answer: Its Potency is “inactive”.

Question: For `O=[N+]([O-])c1ccc(-c2ccc(/C=N/Nc3nc(N4CCCC4)nc(N4CCCC4)n3)o2)cc1`, which Potency [1] is on record?
Answer: The Potency was “inactive”.

Question: For `Cc1ccc(C(=O)Nc2ccc(C(=O)O)cc2)cc1S(=O)(=O)NCc1ccccc1`, which Potency [1] is on record?
Answer: The Potency was “inactive”.

Question: Which Potency [1] does the source give for `Cc1c(C(=O)N(C)c2cccc(C(F)(F)F)c2)sc2nc3n(c(=O)c12)CCCCC3` here?
Answer: Its Potency is “inactive”.

Question: For `COc1ccc(C2C(C(=O)c3cccs3)=C(O)C(=O)N2c2nnc(C)s2)cc1OC` (centres undefined), which Potency [1] is on record?
Answer: Its Potency is 6.51 µM (active).

Question: For `O=[n+]1c2c(n([O-])c3cc(F)c(N4CCCC4)cc31)CCC2`, which Potency [1] is on record?
Answer: Its Potency is 13 µM (active).

Question: For `Cc1cc(Nc2cccc(Cl)c2C)n2ncnc2n1`, which Potency [1] is on record?
Answer: Its Potency is “inactive”.

Question: With `CCCCOC(=O)c1ccc(NC(=O)/C(C#N)=C/c2ccc(-c3ccccc3)o2)cc1` as the compound, how does the Potency [1] read?
Answer: Its Potency is “inactive”.

Question: For `Cc1cccc(CCNC(=O)c2sc3nc4n(c(=O)c3c2C)CCCC4)c1`, which Potency [1] is on record?
Answer: Its Potency is “inactive”.

Question: Which Potency [1] does the source give for `CN1c2ccc(C=O)c3c(C=O)ccc(c23)N(C)C1(C)C` here?
Answer: Its Potency is “inactive”.

Question: Which viability (% of control) [2] does the source give for `C=C1C(=C/C=C2\CCC[C@]3(C)[C@@H]([C@H](C)/C=C/[C@H](C)C(C)C)CC[C@@H]23)C[C@@H](O)C[C@@H]1O` here?
Answer: The viability (% of control) was -0.788%.

Question: And the viability, percent of control [3]?
Answer: Its viability, percent of control is -0.446%.

Question: What about the Potency [4] of the same compound?
Answer: Its Potency is “inactive”.

Question: And the outcome [5]?
Answer: Its outcome is “inactive”.

Question: Which Potency [6] does the source give for `CCCCCCCC1CCC(=O)O1` (centres undefined) here?
Answer: The Potency was “inactive”.

Question: And the activation [7]?
Answer: Its activation is -2.71% (inactive).

Question: What about the activation [8] of the same compound?
Answer: Its activation is 4.53% (inactive).

Question: And the max response [9]?
Answer: Its max response is -3.73% (inactive).

Question: And the max response [10]?
Answer: The max response was -3.73% (inactive).

Question: Which results are given for `N#Cc1ccc(S(=O)(=O)Nc2cnccc2C(=O)Nc2nc(-c3ccccc3)cs2)cc1`?
Answer: outcome [11]: inactive; Potency [12]: inactive; Potency [13]: 2.43 µM (active)

Question: For `Cc1ccc(S(=O)(=O)Nc2cnccc2C(=O)Nc2nc(-c3cccnc3)cs2)cc1`, which outcome [11] is on record?
Answer: Its outcome is “inactive”.

Question: What about the Potency [12] of the same compound?
Answer: Its Potency is “inactive”.

Question: What about the Potency [13] of the same compound?
Answer: The Potency was 13.7 µM (active).

Question: What does the source list for `O=C(Nc1nc(-c2ccccc2)cs1)c1ccncc1NS(=O)(=O)c1cccs1`?
Answer: outcome [11]: inactive; Potency [12]: inactive; Potency [13]: 3.43 µM (active)

Question: With `O=C(Nc1nc(-c2ccccc2)cs1)c1ccncc1NS(=O)(=O)c1ccc(C(F)(F)F)cc1` as the compound, how does the outcome [11] read?
Answer: The outcome was “inactive”.

Question: And the Potency [12]?
Answer: The Potency was “inactive”.

Question: And the Potency [13]?
Answer: Its Potency is 3.06 µM (active).

Reference: PubChem BioAssay (NCATS)
